# Source: PubChem BioAssay (NCATS)
# Records with an inconclusive call do not appear. Values without a mark were called inactive. Calls come from the whole dose curve; as a rule, active = well fitted curve in the direction sought with a large enough effect; inconclusive = small, poorly fitted or top-dose-only effect, or another doubt; inactive = no such curve, though single readings can be large; an effect the other way counts as inactive or inconclusive.
# Molecular target: Aldehyde dehydrogenase, mitochondrial (Homo sapiens) (UniProt P05091)
# Assay: qHTS for Inhibitors of the Aldehyde Dehydrogenase Family (ALDH2) Primary screen (AID 2061308);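 note: plate controls were vehicle for no effect and reference inhibitor for full effect; nearly all actives have a fitted effect of over 55% in size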
# Conditions: ALDH2 enzyme inhibition qHTS, 1536-well; series mostly up to 56 µM; activity change, negative = inhibition: at the top concentration
row,SMILES,"activity change, negative = inhibition"
1,Cc1cc(OCCCS(C)(=O)=O)cc(C)c1-c1cccc(COc2ccc(C3=CC(=O)NS3=O)cc2)c1 (stereo not drawn),-2.71%
2,CCC(C)CNCC(=O)N1CCC2SC=CC2C1COc1cccc(C)c1 (stereo not drawn),4.25%
3,C[C@@H]1CC[C@]2(C(=O)O[C@@H]3O[C@H](CO)[C@@H](O)[C@H](O)[C@H]3O)CC[C@]3(C)C(=CCC4[C@@]5(C)C[C@@H](O)[C@H](O)C(C)(C)C5CC[C@]43C)C2[C@]1(C)O (stereo partly drawn),-1.41% [at 16.9 µM]

# Molecular target: Retinaldehyde dehydrogenase 3 (Homo sapiens) (UniProt P47895)
# Assay: qHTS for Inhibitors of the Aldehyde Dehydrogenase Family (ALDH1A3) Primary screen (AID 2061315);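 note: plate controls were DMSO vehicle for no effect and reference inhibitor for full effect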
# Conditions: ALDH inhibition qHTS; series mostly up to 56 µM; activity change, negative = inhibition: at the top concentration
row,SMILES,"activity change, negative = inhibition"
1,CC1(C)CCC2(C(=O)O)CCC3(C)C(=CCC4C5(C)CCC(O)C(C)(CO)C5C(O)CC43C)C2C1 (stereo not drawn),-0.46% [at 28 µM]
2,CC(C)=CCC/C(C)=C/CO[C@@H]1O[C@H](CO)[C@@H](O)[C@H](O)[C@H]1O,6.04%
3,COC(=O)C1=CO[C@@H](O[C@@H]2O[C@H](CO)[C@@H](O)[C@H](O)[C@H]2O)[C@@H]2[C@@H](C(=O)O)CC[C@H]12,-13.9% [at 28 µM]
4,CCOc1ccc(-c2ccc(Cn3c(CC(C)(C)C(=O)O)c(SC(C)(C)C)c4cc(OCc5ccc(C)cn5)ccc43)cc2)cn1,1.59%
5,COC(=O)C1(C)CCC2(C(=O)O)CCC3(C)C(=CCC4C5(C)CC(O)C(OC6OCC(O)C(O)C6O)C(C)(CO)C5CCC43C)C2C1 (stereo not drawn),-3.74% [at 16.9 µM]
6,CO[C@H]1C[C@@H]2CC[C@@H](C)[C@@](O)(O2)C(=O)C(=O)N2CCCC[C@H]2C(=O)O[C@H]([C@H](C)C[C@H]2CC[C@@H](OP(C)(C)=O)[C@H](OC)C2)CC(=O)[C@H](C)/C=C(\C)[C@@H](O)[C@@H](OC)C(=O)[C@H](C)C[C@H](C)/C=C/C=C/C=C/1C,-18.3%
7,O=C(O)c1cccc(C(=O)CCC2OC(n3cnc4c(=O)[nH]cnc43)C(O)C2O)c1 (stereo not drawn),-1.07% [at 28 µM]
8,COc1cc(C(=O)NC2CCN(C)CC2)ccc1Nc1ncc2c(n1)N(C1CCCC1)CC(F)(F)C(=O)N2C,-13.4%
9,CN1C(=O)N(c2cc(Cl)cc(Cl)c2)C(=O)[C@@]1(C)Cc1ccc(Br)cc1,-2.06%
10,CC(=O)c1ccc(O[C@@H]2O[C@H](CO[C@@H]3OC[C@@H](O)[C@H](O)[C@H]3O)[C@@H](O)[C@H](O)[C@H]2O)cc1,0.741% [at 28 µM]
11,CC(=O)O[C@@]1(C)C[C@@H](O)[C@]2(O)C=CO[C@@H](O[C@@H]3O[C@H](CO)[C@@H](O)[C@H](O)[C@H]3O)[C@@H]21,0.0385% [at 28 µM]
12,CC(=O)C1=CCC2C3CC=C4CC(O)CC(O)C4(C)C3C(O)CC12C (stereo not drawn),11.8%
13,C/C=C/C=C/C(=O)OC1CC/C=C/C(O)C(O)C(CCC)OC1=O (stereo not drawn),50.1%
14,COc1cc(C)c(C(=O)O[C@H]2[C@@H](OC(C)=O)[C@H](n3ccc(=O)[nH]c3=O)O[C@@H]2CO)c(OC)c1,-11.4% [at 28 µM]
15,CC(=O)N[C@@H](CCCCN)C(=O)N(C)[C@@H](CC(C)C)C(=O)N[C@H](C(=O)N(C)[C@@H](Cc1ccccc1)C(=O)N[C@H](Cc1ccccc1)C(N)=O)C(C)C,0.0688% [at 5.59 µM]
16,CC1(C)[C@@H](O[C@H]2O[C@H](C(=O)O)[C@@H](O)[C@H](O)[C@H]2O[C@@H]2O[C@H](C(=O)O)[C@@H](O)[C@H](O)[C@H]2O)CC[C@]2(C)[C@H]3C(=O)C=C4[C@@H]5C[C@@](C)(C(=O)O)CC[C@]5(C)CC[C@@]4(C)[C@]3(C)CC[C@@H]12,-21.2% [at 28 µM]
17,CC1(C)CCCC2(C)C(CO)C(CO)=CCC12 (stereo not drawn),0.811%
18,CC(C)=CCC/C(C)=C/CCC1(C)Oc2c(c(O)cc3c2CN(C(CCC(=O)O)C(=O)O)C3=O)CC1O (stereo not drawn),6.82% [at 28 µM]
19,CC1COC(Nc2ccc3ncnc(Nc4ccc(OCc5nccs5)c(Cl)c4)c3c2)=N1 (stereo not drawn),3.88%
20,CC(=O)OC[C@@]12[C@H](O)C[C@@H](C)[C@]3(C[C@@H](c4ccoc4)OC3=O)[C@H]1C[C@H](O)C[C@]21CO1,3.46% [at 28 µM]

row,SMILES,"activity change, negative = inhibition"
1,CC1(C)CC[C@]2(C(=O)O)[C@H](O)C[C@]3(C)C(=CCC4[C@@]5(C)CC[C@H](O[C@@H]6OC[C@@H](O)[C@H](O)[C@H]6O)[C@@](C)(C(=O)O)C5CC[C@]43C)[C@@H]2C1 (stereo partly drawn),14.4% [at 16.9 µM]
2,CC(=O)OC(C)(C)/C=C/C(=O)C(C)(O)C1C(O)CC2(C)C3CC=C(C(C)(C)C(=O)O)C(CC(=O)O)C3(C)C(=O)CC12C (stereo not drawn),10.9% [at 16.9 µM]
3,O=C(O)c1cccc(CN2C(=O)/C(=C(\c3ccccc3)c3ccc(Cl)cc3)c3ccccc32)c1,11.3%
4,C[C@H](NC(=O)C(C)(C)Oc1ccc(C(F)(F)F)cn1)[C@@H](Cc1ccc(Cl)cc1)c1cccc(C#N)c1,17%
5,C=C(C(=O)O)[C@@H]1CC[C@@]2(C)CCC[C@@](C)(O)[C@@H]2C1,3.3%
6,COC1OC(=O)C2=C1C1(C)CCCC(C)(C)C1CC2O (stereo not drawn),-14.9%
7,COc1ccc(-c2ccccc2)cc1NS(=O)(=O)c1cc(Cl)cc(Cl)c1O,-4.98% [at 28 µM]
8,C=C(C(=O)O)[C@@H]1CC[C@H](C)[C@@H]2CC(=O)C(C)=C2C1,-27.2%
9,CC(C)=CCC[C@](C)(O[C@@H]1O[C@H](CO[C@@H]2OC[C@@H](O)[C@H](O)[C@H]2O)[C@@H](O)[C@H](O)[C@H]1O)[C@H]1CC[C@]2(C)[C@@H]1[C@H](O)C[C@@H]1[C@@]3(C)CC[C@H](O[C@@H]4O[C@H](CO)[C@@H](O)[C@H](O)[C@H]4O)C(C)(C)[C@@H]3CC[C@]12C,-28.2% [at 28 µM]
10,CC(=O)OCC1OC(O[C@H]2CC[C@@]3(C)C(CC[C@]4(C)C3CC=C3[C@@H]5CC(C)(C)CC[C@]5(C(=O)O)CC[C@]34C)[C@]2(C)CO)C(O)C(O)C1OC1OC(C)C(O)C(OC2OCC(O)C(O)C2O)C1O (stereo partly drawn),16.4% [at 16.9 µM]
11,CO[C@H]1[C@@H](O)[C@H](O[C@H]2CC[C@@]3(C)C(CCC4C3CC[C@]35COC6(COC(=O)C6)C3CCC45O)C2)O[C@@H](C)[C@@H]1OC1OC(CO)C(OC2OC(CO)C(O)C(O)C2O)C(O)C1O (stereo partly drawn),2.77% [at 16.9 µM]
12,OCC(CO[C@@H]1O[C@H](CO)[C@@H](O)[C@H](O)[C@H]1O)c1ccc2c(c1)OCO2 (stereo partly drawn),3.37%
13,COc1cc(O)cc(C)c1C(=O)OC1C(CO)OC(OC2C(O)C(O)C(O)C(O)C2O)C(O)C1O (stereo not drawn),-7.47% [at 28 µM]
14,C/C=C(\C)C(=O)OCC1OC(OCC2OC(OC3(CO)OC(CO)C(O)C3O)C(O)C(O)C2O)C(O)C(O)C1O (stereo not drawn),14.9% [at 16.9 µM]
15,O=C1[C@H](O[C@@H]2O[C@H](CO)[C@@H](O)[C@H](O)[C@H]2O)Oc2ccccc2N1O,-11.2%
16,CC(C)c1ccc2c(c1)[C@H](O)CC1[C@@](C)(C(=O)O)CCC[C@]21C (stereo partly drawn),7.22%
17,CC1=CC2/C=C(\C)CC[C@@H](O)[C@@H](O)[C@@H]3O[C@@H]3C(=O)[C@]23C(=O)N[C@@H](CC(C)C)[C@@H]3[C@@H]1C (stereo partly drawn),1.93% [at 28 µM]
18,Cc1cc(OCCCS(C)(=O)=O)cc(C)c1-c1cccc(COc2ccc(C3=CC(=O)NS3=O)cc2)c1 (stereo not drawn),23.6%
19,CCC(C)CNCC(=O)N1CCC2SC=CC2C1COc1cccc(C)c1 (stereo not drawn),6.27%
20,C[C@@H]1CC[C@]2(C(=O)O[C@@H]3O[C@H](CO)[C@@H](O)[C@H](O)[C@H]3O)CC[C@]3(C)C(=CCC4[C@@]5(C)C[C@@H](O)[C@H](O)C(C)(C)C5CC[C@]43C)C2[C@]1(C)O (stereo partly drawn),5.91% [at 16.9 µM]
